Calls of active or inactive are those of the source. Rule for the calls: active = hit-call score of the fitted dose curve at least 0.9, where 1 is the maximum; inactive = score below 0.9.

The nature of this assay: APR_HepG2_MicrotubuleCSK_1hr: Apredica 1-hour HepG2 Assay for Microtubule CSK Stabilty (AID 2282669). The note with it: HepG2 microtubule cytoskeleton imaging, actives raise or lower the signal. The procedure:
APR_HepG2_1hr is a cell-based, multiplexed-readout assay that uses HepG2, a human liver cell line, with measurements taken at 1 hour after chemical dosing in a 384-well plate.APR_HepG2_MicrotubuleCSK_1hr is one of 10 assay component(s) measured or calculated from the APR_HepG2_1hr assay. It is designed to make measurements of protein conformation, a form of conformation reporter, as detected with fluorescence intensity signals by HCS Fluorescent Imaging technology.Data from the assay component APR_HepG2_MicrotubuleCSK_1hr was analyzed into 1 assay endpoint. This assay endpoint, APR_HepG2_MicrotubuleCSK_1hr, was analyzed with bidirectional fitting relative to DMSO as the negative control and baseline of activity. Using a type of conformation reporter, measures of protein for gain or loss-of-signal activity can be used to understand the signaling at the cellular-level. Furthermore, this assay endpoint can be referred to as a primary readout, because this assay has produced multiple assay endpoints where this one serves a signaling function. To generalize the intended target to other relatable targets, this assay endpoint is annotated to the cell morphology intended target family, where the subfamily is cell conformation.
Cells were treated with dimethyl sulfoxide (DMSO) as a solvent control at a final concentration of 0.5% v/v or with compounds in DMSO with a resulting final DMSO concentration of 0.5% v/v. Compound treatment was done at concentrations of 0.39, 0.78, 1.56, 3.12, 6.24, 12.5, 25, 50, 100, and 200 uM in duplicate on each plate. Cells were treated with compounds for 1, 24, or 72 hr. Carbonyl […] m-chloro-phenylhydrazone (CCCP) and taxol were used as positive controls for mitochondrial function and cytoskeletal stability, respectively; DMSO served as the negative control for this experiment. Cells were fixed by the direct addition of 50 uL formaldehyde in Hank's Balanced Salt Solution (HBSS) to a final concentration of 3.7%. After incubation in the fixation medium for 30 min at room temperature (293-298 K), cells were rinsed twice with HBSS and treated with cell permeabilization buffer (16 uL of 0.5% Triton X-100) for 10 min at room temperature (293-298 K) before labeling. For mitochondrial membrane potential and mitochondrial measurements, pre-fixed cells were incubated with 50 uL of MitoTracker Red CMXRos (Invitrogen) at a concentration of 250 nM for 30 min before fixation. In the remaining cases, post-fixed cells were labeled by incubation with a multiplexed mixture of primary antibodies in HBSS for 60 min at room temperature (293-298 K) to detect immunoreactivity of c-Jun (1:500), phospho-histone H3 (1:100), phospho-histone H2A.x (1:200), p53 (1:400), alpha-tubulin (1:200) and Hoechst 33342 (2 ug/mL). Cells were labeled for multiplexed imaging on two separate plates: a) Hoechst 33342, MitoTracker Red, phospho-histone H3, and alpha-tubulin, and b) Hoechst 33342, phospho-histone H2A.x, and c-Jun. A final rinse with HBSS (50 uL) was performed before analysis. The primary and secondary antibodies for the proteins were phospho-histone H3 (rabbit anti-phospho-histone H3 and FITC-donkey anti-rabbit IgG), phospho-histone H2A.x (mouse anti-phospho-histone H2A.x and FITC-donkey anti-mouse IgG), c-Jun (rabbit anti-phospho-c-Jun and Cy3-donkey anti-rabbit IgG), p53 (sheep anti-p53 and Cy5-donkey anti-sheep IgG), alpha-tubulin (mouse anti-alpha-tubulin and Cy5-donkey anti-mouse IgG). These antibodies are available as the CellCiphr HepG2 assay kit (Millipore).Digital images of each well were captured using a Cellomics ArrayScan VTI (Thermo Scientific Cellomics) (0.8 NA objective, 0.63x optical coupler, and XF-93 filter set) at 20x magnification. The images were acquired using the autofocus feature of the ArrayScan instrument, which entails the following steps. First, the camera focuses on channel 1 (Hoechst 33342), where nuclei are identified. Second, a Z offset of 1 um is used for capturing mitochondria (MitoTracker Red). […]
Turning to `O=C(Nc1ccccc1)Nc1ccnc(Cl)c1`, the call was inactive.
The result for `CCON=C(CC)C1=C(O)CC(c2c(C)cc(C)cc2C)CC1=O` (stereo not given) reads “inactive”; that for `CC(Oc1ccc(Cl)cc1Cl)C(=O)O` (stereo not given), “inactive”.
The result for `COC(=O)C=C(C)OP(=O)(OC)OC` reads “inactive”; that for `OC(c1ccc(Cl)cc1)(c1cncnc1)c1ccccc1Cl` (stereo not given), “inactive”; that for `O=C(O)COc1nc(Cl)c(Cl)cc1Cl`, “inactive”.
As for `N#Cc1nn(-c2c(Cl)cc(C(F)(F)F)cc2Cl)c(N)c1S(=O)C(F)(F)F` (stereo not given), the entry is “inactive”; as for `C=CC1(C)OC(=O)N(c2cc(Cl)cc(Cl)c2)C1=O` (stereo not given), “inactive”; as for `CCCCOC(=O)c1ccccc1C(=O)OCCCC`, “inactive”.
For the compound `COC(=O)c1ccccc1C(=O)OC`, the outcome was inactive.
`CCOP(=S)(OCC)SCn1c(=O)oc2cc(Cl)ccc21`: the compound was called inactive.
As for `C=CCC1=C(C)[C@@H](OC(=O)[C@@H]2[C@@H](C=C(C)C)C2(C)C)CC1=O`, the entry is “inactive”.
Regarding `COc1nc(NC(C)C)nc(NC(C)C)n1`, the result was inactive.
Regarding `C=CCC1=C(C)C(OC(=O)C2C(C=C(C)C)C2(C)C)CC1=O` (stereo not given), the result was inactive.
As to `Cc1cc(Cl)ccc1OCC(=O)O`, the outcome was inactive.
As for `COC(=O)C(C)Oc1ccc(Oc2ccc(Cl)cc2Cl)cc1` (stereo not given), the entry is “inactive”; as for `CCCC1COC(Cn2cncn2)(c2ccc(Cl)cc2Cl)O1` (stereo not given), “inactive”.
On to `N#CC(CCc1ccc(Cl)cc1)(Cn1cncn1)c1ccccc1` (stereo not given), for which the call was inactive.
The result for `CCNc1nc(Cl)nc(NCC)n1` reads “inactive”.
As for `CN(C)C(=S)SSC(=S)N(C)C`, the entry is “inactive”; as for `CCCCC(CC)COC(=O)c1ccccc1C(=O)OCC(CC)CCCC` (stereo not given), “inactive”.
Turning to `Cc1c(F)c(F)c(COC(=O)C2C(/C=C(\Cl)C(F)(F)F)C2(C)C)c(F)c1F` (stereo not given), the compound was called inactive.
Regarding `CCCCNC(=O)OCC#CI`, the compound was classed as inactive.
The result for `CC(C)Oc1cc(-n2nc(C(C)(C)C)oc2=O)c(Cl)cc1Cl` reads “inactive”.
As for `COc1cnc(OC)n2nc(NS(=O)(=O)c3c(OCC(F)F)cccc3C(F)(F)F)nc12`, the entry is “inactive”.
As for `CC1COC(Cn2cncn2)(c2ccc(Oc3ccc(Cl)cc3)cc2Cl)O1` (stereo not given), the entry is “inactive”; as for `Cc1ccc(-c2c(Cl)nc(C#N)n2S(=O)(=O)N(C)C)cc1`, “inactive”.
In the case of `C#CCOS(=O)OC1CCCCC1Oc1ccc(C(C)(C)C)cc1` (stereo not given), the compound was classed as inactive.
Regarding `CCOc1cc(Oc2ccc(C(F)(F)F)cc2Cl)ccc1[N+](=O)[O-]`, the outcome was inactive.
The result for `CCc1nn(C)c(C(=O)NCc2ccc(C(C)(C)C)cc2)c1Cl` reads “inactive”; that for `CNC(=S)S`, “inactive”; that for `COc1nc(C)nc(NC(=O)NS(=O)(=O)c2ccccc2Cl)n1`, “inactive”.
For the compound `CC(C)(C)c1ccc(CSc2cnn(C(C)(C)C)c(=O)c2Cl)cc1`, the compound was called inactive.
The result for `COc1nc(C)nc(NC(=O)NS(=O)(=O)c2ccccc2CCC(F)(F)F)n1` reads “inactive”; that for `COP(N)(=O)SC` (stereo not given), “inactive”.
Regarding `Fc1ccc(Oc2ccnc3cc(Cl)cc(Cl)c23)cc1`, the call was inactive.
As for `CON(C)C(=O)Nc1ccc(Cl)c(Cl)c1`, the entry is “inactive”; as for `COc1ccc(C(c2ccc(OC)cc2)C(Cl)(Cl)Cl)cc1`, “inactive”.
As for `CC1=C(C(=O)Nc2ccccc2)SCCO1`, the call was inactive.
As to `CC(C)C1(C)N=C(c2nc3ccccc3cc2C(=O)O)NC1=O` (stereo not given), the outcome was inactive.

For the origin of these results see PubChem BioAssay (EPA / NIEHS).
